Columns and labels:
Experiment in all cases: PBM binding z-score (relative to random genomic background probes); higher = stronger binding; sequences stand for … in GC…GCGATTGACAGCGTAGAATGAAGG
[1] = tested on: RARb homodimer (NR concentration 270 nM)
Outline: (§1)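 Probes were double-stranded and carried 34-nt variable regions with direct-repeat seeds, single-nucleotide variants, half-site ablations and random human genomic background sequences, printed on custom Agilent 4×180K protein-binding microarrays. Arrays were incubated 1 h with ligand-free nuclear receptor dimers in PBS pH 7.4, 2% milk, 0.02% Triton X-100, 1 mM DTT, 0.2 mg/mL BSA and 0.4 mg/ml salmon testes DNA. Antibodies against each partner (one per run) detected binding, and scanned fluorescence was regression-normalized. Binding z-scores use the random background probes as reference.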

[2] = tested on: RARg:RXRa (NR concentration 270 nM, RXRa partner concentration 90 nM)
Outline: as §1

[3] = tested on: RARg homodimer (NR concentration 270 nM)
Outline: as §1

[4] = tested on: RXRa DBDmut IVT, anti-RXR (DBD mutation: RXRa K156A/R161A, NR concentration 90 nM)
Outline: as §1

[5] = tested on: RXRa homodimer (NR concentration 180 nM)
Outline: as §1

[6] = tested on: THRa:RXRa (NR concentration 90 nM, RXRa partner concentration 90 nM)
Outline: as §1

[7] = tested on: THRa homodimer (NR concentration 90 nM)
Outline: as §1

[8] = tested on: VDR homodimer (NR concentration 270 nM)
Outline: as §1

Sequence	PBM binding z-score [1]	PBM binding z-score [2]	PBM binding z-score [3]	PBM binding z-score [4]	PBM binding z-score [5]	PBM binding z-score [6]	PBM binding z-score [7]	PBM binding z-score [8]
CATACAGGGTCAGCTAGGCCAGTGTAGGGACGGC	3.34	4.2	4.67	1.57	3.89	3.07	0.856	1.07
CGTCAAATTTCAAGGTAACGTAACAGAAAGCAGC	-0.107	0.0405	0.398	-0.0368	0.32	2.11	1.27	-0.239
CAAACTAGGTAAAGAGGTCAAAGTCCGCTTCCCG	4.1	5.02	4	2.13	5.62	3.75	1.47	4.05
CGTCCAAGGTCTGCAGGTCAGTGAAAGCGACGTG	2.06	1.26	1.8	0.0779	0.794	1.12	-0.0329	-0.462
CAAACTAGGTCACCGGAAGGTGAAAGTCCGCATG	4.38	6.41	5.87	1.3	4.7	4.01	2.37	0.904
TGAATGAGGGTAAAGATCAGGGAACGTGGCGTCG	-0.018	0.443	0.391	-0.234	1.07	0.432	-0.386	-0.201
GATACAGGGTCAAGGCCGGAGTACGCGTATTGAT	3.43	5.35	5.4	2.23	5.79	3.46	1.03	1.78
TCTAGTTAGTCAAAGGTCACACACTCGAAATGCG	4.84	6.12	5.68	2.03	7.09	3.97	1.9	2.57
AGAATGAGGTTATTATGATCAGGGAATTGCGGTC	0.795	1.07	0.882	2.21	1.7	2.21	1.08	1.41
GCTCGGAGGACAAGGTCTGAGCTTTGTCCGTAGA	0.301	-0.104	0.27	-0.359	-0.785	0.705	-0.422	-0.592
GCATATAGGCAATACAAGGTGAAAGTCCGATTGT	0.688	0.477	0.305	0.168	0.621	3.17	0.6	-0.0976
ACTAGCAGGCCAAGTTTGGGTCACTGAAACAAAG	2.33	2.54	2.01	-0.119	0.982	2.71	1.29	0.416
TAGCCTAGGTCATTGGGCCACTATAGTACGCATC	3.11	3.84	4.24	1.92	2.97	2.87	1.3	1.77
CCTAGCAGGCCAATCAGGGTCACTCAAGGCTTGA	3.13	2.79	2.02	0.629	3.31	4.68	1.15	1.77

Reference: the supplement of paper PMC6555819
